JMJD2A Tudor = blocks the human JMJD2A Tudor domain; Potency, µM (series often up to 114 µM), actives largely listed as inhibitors; AlphaScreen JMJD2A-Tudor / H3K4me3 peptide binding; AID 504339; O75164; 390,000 tested, 4.4% active; further: nearly all actives have a fitted effect of over 50% in size
TDP1 inh = TDP1 (human) enzyme inhibition; 350,000 tested, 0.28% active; AID 485290; recombinant TDP1, AlphaScreen DNA substrate cleavage; Q9NUW8; Potency, µM (titrated, usually from 130 µM), actives largely listed as inhibitors; further: nearly all actives have a fitted effect of over 40% in size
Target sequence (Q9NUW8 whole entry, looked up): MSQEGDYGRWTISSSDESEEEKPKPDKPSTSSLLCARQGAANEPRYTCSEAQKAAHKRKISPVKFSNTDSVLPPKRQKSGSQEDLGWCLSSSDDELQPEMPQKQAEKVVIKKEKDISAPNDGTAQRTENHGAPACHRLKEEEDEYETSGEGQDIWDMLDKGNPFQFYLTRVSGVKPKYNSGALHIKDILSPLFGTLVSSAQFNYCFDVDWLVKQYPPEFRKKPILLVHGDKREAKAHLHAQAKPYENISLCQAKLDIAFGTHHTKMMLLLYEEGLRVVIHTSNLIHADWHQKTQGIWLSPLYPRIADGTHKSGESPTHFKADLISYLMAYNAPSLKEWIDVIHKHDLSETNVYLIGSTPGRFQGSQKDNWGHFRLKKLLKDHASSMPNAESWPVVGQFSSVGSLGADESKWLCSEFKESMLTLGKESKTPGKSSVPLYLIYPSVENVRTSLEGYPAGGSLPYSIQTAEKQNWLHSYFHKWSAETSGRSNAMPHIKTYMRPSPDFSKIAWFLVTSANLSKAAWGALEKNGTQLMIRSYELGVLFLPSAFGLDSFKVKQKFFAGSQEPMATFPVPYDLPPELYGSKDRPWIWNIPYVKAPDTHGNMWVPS
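Compounds were preincubated with Tdp1 (1 nM final) for 15 min at room temperature before substrate (15 nM final) started a 5 min reaction; beads (10 ug/ml final) were then added for 10 min before AlphaScreen detection.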
HP1b binding inh = blocks HP1-beta chromodomain binding to methylated histone tails; Potency, µM (highest dose often 114 µM), usual class: inhibitors; AlphaScreen HP1-beta / biotin-H3K9me3 peptide binding; 390,000 tested, 0.56% active; AID 540317; P83916; further: nearly all actives have a fitted effect of over 70% in size
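HP1-beta protein (50 nM final) preincubated 30 min at room temperature with biotinylated H3(1-18)K9me3 peptide (50 nM) in PBS pH 7.4, 0.01% Tween-20, then compound added for 30 min. AlphaScreen streptavidin donor/nickel chelate acceptor beads (10 ug/mL final), 30 min dark, luminescence read.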
G9a inh = inhibitors of human histone lysine methyltransferase G9a. Q96KQ7. G9a H3K9 monomethylation, AlphaScreen, 2 h. Potency, µM (doses to about 102 µM), hits mostly inhibitors. 350,000 tested, 8.8% active. AID 504332; further: nearly all actives have a fitted effect of over 75% in size
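AlphaScreen detection with an anti-monomethyl H3K9 antibody quantified product after a 2 h room-temperature reaction containing 500 nM biotinylated H3K9 peptide, 20 µM SAM and 20 nM enzyme, which had been preincubated 15 min with compound.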
BAZ2B inh = BAZ2B (human) inhibition; AlphaScreen BAZ2B-H3K14Ac peptide displacement; Potency, µM (top dose mostly 114 µM), most hits filed as inhibitors; 360,000 tested, 4.4% active; AID 504333; further: nearly all actives have a fitted effect of over 60% in size
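Protein-peptide AlphaScreen: BAZ2B 50 nM, b-H3K14Ac 50 nM, 1x PBS pH 7.4 + 0.01% Tween-20. Preincubation 30 min RT; cpd 30 min RT (top 110 uM); beads 20 min RT, light-protected.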
Sfp inh = Sfp phosphopantetheinyl transferase inhibition; Q9F4F7; Biochemical Sfp PPTase activity, qHTS; Potency, µM, most hits filed as inhibitors; 310,000 tested, 3.5% active;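 further: the enzyme is Sfp with the accession as filed and its product quenches rhodamine fluorescence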
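Reaction rates are the 30-min fluorescence difference (ex 525, em 598 nm) in wells containing 15 nM Sfp, 5 uM rhodamine-CoA and 12.5 uM BHQ-2-YbbR at pH 7.6 with 10 mM MgCl2.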
Each line names hits and unclear results; the compound was inactive in the other large screens. This is a sample that favours compounds with a hit; in the whole collection about 12% have one here. The call rests on the fitted dose curve; in most records, active means well fitted curve in the direction sought with a large enough effect; inconclusive means small, poorly fitted or top-dose-only effect, or another doubt; inactive means no such curve, though single readings can be large; an effect the other way counts as inactive or inconclusive.

Cc1sc2nc(CN3CCOCC3)nc(N3CCOCC3)c2c1C	JMJD2A Tudor inconclusive, HP1b binding inh inconclusive, G9a inh 3.55µM, BAZ2B inh 50.1µM, Sfp inh inconclusive
CCOc1ccc(N(CC(=O)N2CCCC2)S(=O)(=O)c2ccc(Cl)cc2)cc1	none (no result: TDP1 inh)
O=S(=O)(Nc1nc2ccccc2nc1NCC1CCCO1)c1cc(Cl)ccc1Cl (centres undefined)	G9a inh inconclusive (no result: TDP1 inh)
COc1cccc(C(=O)NCCN2CCOCC2)c1	none
c1coc(CSSCc2ccco2)c1	JMJD2A Tudor 56µM, HP1b binding inh inconclusive (no result: Sfp inh)
Cc1ccc(NC(=O)CCC(=O)NNS(=O)(=O)c2ccccc2)c(C)c1	G9a inh 50µM
O=c1cc(CN2CCN(Cc3ccccc3)CC2)c2ccc(O)cc2o1	none (no result: TDP1 inh)
COc1ccc(S(=O)(=O)N/N=c2\oc3c(OC)cccc3cc2S(=O)(=O)c2ccc(C)cc2)cc1OC	none
O=C(CSc1nnc2scc(-c3ccccc3)n12)NCc1ccco1	G9a inh 79µM
CC(=O)N(CCN(C(C)=O)c1ccccc1)c1ccccc1	none
O=C(c1ccc(S(=O)(=O)Nc2ccccc2F)cc1)N1CCC1	none (no result: Sfp inh)
COc1ccccc1N1CCN(C(=O)c2ccc(CN3CCOCC3)cc2)CC1	none
CC(C)N(Cc1ccccc1)C(=S)NC1CCCCC1	none (no result: BAZ2B inh)
CCOc1ccc(S(=O)(=O)Nc2ccc3c(c2)CCCN3S(=O)(=O)c2ccc(C)cc2)cc1	G9a inh inconclusive, BAZ2B inh 56.2µM (no result: Sfp inh)
Cc1ccc(F)cc1N=Cc1c(O)c2ccccc2oc1=O	G9a inh 79.4µM
CC(C)c1nnc(NC(=O)c2nc(S(=O)(=O)Cc3ccc(F)cc3)ncc2Cl)s1	JMJD2A Tudor inconclusive, G9a inh 8.91µM
Cc1[nH][nH]c(=O)c1C(c1ccccc1[N+](=O)[O-])C(C#N)C#N (centres undefined)	G9a inh 39.8µM
NC(CSSCC(N)C(=O)O)C(=O)O (centres undefined)	none (no result: JMJD2A Tudor, HP1b binding inh, BAZ2B inh)
Cc1ccc(OCCCN(C)C)c(Br)c1	JMJD2A Tudor 3.2µM, HP1b binding inh inconclusive, G9a inh inconclusive, BAZ2B inh 79µM
CC1CCc2sc(C(=O)N(C)CC(=O)Nc3ccc(N4CCOCC4)cc3)cc2C1 (centres undefined)	JMJD2A Tudor inconclusive, G9a inh 35µM, BAZ2B inh inconclusive
Cn1c(O)c(/C=C2\C=Nc3ccccc32)sc1=Nc1ccc(C(=O)O)cc1	G9a inh 35µM, BAZ2B inh 50µM
COc1cc(/C=N/NC(=O)c2nc3ccccn3c2C)cc(OC)c1O	G9a inh 16µM
CCOC(=O)c1c(NC(=O)c2ccccc2Cl)sc2c1CCCC2	none (no result: Sfp inh)
CC1(C)CC(=O)C2=C(C1)N=c1s/c(=C/c3ccc(F)c(F)c3)c(=O)n1C2c1ccc(F)cc1 (centres undefined)	none
COc1ccccc1/C=C/C(=O)NCC(=O)N/N=C(\CCC(=O)O)c1ccccc1	none
CC(=O)c1cc(-c2ccccc2)[nH]c1N1CCOCC1	JMJD2A Tudor inconclusive, G9a inh inconclusive, BAZ2B inh inconclusive, Sfp inh inconclusive
COc1ccc(NC(=O)CCl)cn1	G9a inh 28µM, BAZ2B inh 79µM, Sfp inh inconclusive (no result: JMJD2A Tudor, HP1b binding inh)
COc1ccc(CC(=O)Nc2ccc3nc(C)sc3c2)cc1OC	G9a inh 20µM
COc1ccc2nc(C)cc(Nc3ccc(C(=O)O)cc3)c2c1	none (no result: TDP1 inh)
CCOC(=O)c1[nH]c2ccccc2c1NC(=S)Nc1cc(C)ccc1C	JMJD2A Tudor inconclusive, G9a inh 45µM, BAZ2B inh inconclusive, Sfp inh 40µM
COc1ccc(C)cc1NC(=O)c1oc2ccc(S(=O)(=O)N3CCC4(CC3)OCCO4)cc2c1C	none (no result: Sfp inh)
Clc1ccc(CN2CCN(c3ncnc4scc(-c5cccs5)c34)CC2)cc1	G9a inh 32µM
CN1CCN(C(=O)c2cc3c(ccc4ccccc43)oc2=O)CC1	G9a inh 50.1µM
COc1ccccc1-c1nc(S(=O)(=O)c2ccccc2)c(N2CCCCC2)o1	JMJD2A Tudor 79.4µM, HP1b binding inh inconclusive, G9a inh 25.1µM, Sfp inh inconclusive (no result: TDP1 inh)
Cc1ccc(S(=O)(=O)N2CCCc3cc(NC(=O)c4ccc(C(F)(F)F)cc4)ccc32)cc1	none (no result: Sfp inh)
N#CCN1CCN(CC(=O)c2ccc(Br)cc2)CC1	G9a inh 13µM (no result: TDP1 inh)
Cc1ccccc1NC(=O)CN1CCN(Cc2ccccc2)CC1	none
COc1ccc(CN2CCNC(=O)C2CC(=O)O)c(OC)c1 (centres undefined)	G9a inh 14µM
COC(=O)C1(C)C=C2C(=C(c3ccccc3)C(=O)C2C)CN1 (centres undefined)	none (no result: JMJD2A Tudor, HP1b binding inh, G9a inh, BAZ2B inh)
NC(=O)NC(=O)COC(=O)c1ccc2noc(-c3ccccc3)c2c1	none
CC1CCCN(S(=O)(=O)c2ccc(S(=O)(=O)NC(C)c3cccs3)cc2)C1 (centres undefined)	G9a inh 40µM
NC(=O)NNc1ncc(C(F)(F)F)cc1Cl	G9a inh inconclusive, Sfp inh 50.1µM
COc1ccc(S(=O)(=O)Nc2cc3c4c(c2)C(C)C(=O)N4CCC3)cc1OC (centres undefined)	G9a inh 45µM (no result: TDP1 inh, Sfp inh)
CC1(C)NC(=O)N(CC(=O)Nc2ccc(-n3cnnn3)cc2)C1=O	none (no result: G9a inh, BAZ2B inh, Sfp inh)
O=[N+]([O-])c1ccccc1/C=C/CN1CCN(Cc2ccc3c(c2)OCO3)CC1	JMJD2A Tudor 22µM, HP1b binding inh inconclusive, BAZ2B inh inconclusive (no result: TDP1 inh, G9a inh)
O=C(CSc1ccc(Br)cc1)NCC1CCCO1 (centres undefined)	G9a inh 39.8µM
Cc1cccc(C)c1NC(=O)CSCc1cnn(-c2ccccc2)c1-n1cccc1	none (no result: Sfp inh)
O=C(NN=C1CCCC1)c1cccc(O)c1	none
Cc1n(CC(O)COC2CCCCC2)c2ccccc2[n+]1C (centres undefined)	JMJD2A Tudor 79µM, G9a inh inconclusive
O=C(CCCc1nc(-c2ccccc2)no1)Nc1cc(C(F)(F)F)cc(C(F)(F)F)c1	none (no result: Sfp inh)
O=S(=O)(c1ccccc1)c1cc(O)ccc1O	G9a inh 50.1µM
COc1cccc(-c2c(C(=O)N/N=C/c3sccc3C)nnn2-c2nonc2N)c1	none

Screening results: PubChem BioAssay, National Center for Advancing Translational Sciences (NCATS)
